Drawing on PubChem BioAssay (EPA / NIEHS), this text covers outcome and AC50 for 40 compounds.

“And” between values parts separate entries of the source, which are not always exact repeats. Identical values can stand only once. The source made the active and inactive calls. Rule for the calls: active = hit-call score of the fitted dose curve at least 0.9, where 1 is the maximum; inactive = score below 0.9.

Read-out in this experiment: Human Leukocyte Antigen - DR isotype (HLADR), HLA-DRA (gene 3122)
The experiment in a line: BSK_BE3C_HLADR: BioMAP Diversity Plus: BE3C Assay for Human Leukocyte Antigen - DR isotype (HLADR) Biomarker Activity (AID 2283032). Particulars: primary human bronchial epithelial cells; actives raise or lower the signal. Here is the method:
BSK_BE3C is a cell-based, multiplexed-readout assay that uses bronchial epithelial cell, a human lung primary cell, with measurements taken at 24 hours after chemical dosing in a 96-well plate.BSK_BE3C_HLADR is an assay component measured in the BSK_BE3C assay. It measures HLA-DR antibody related to regulation of gene expression using ELISA technology.Data from the assay component BSK_BE3C_HLADR was analyzed into 1 assay endpoint. This assay endpoint, BSK_BE3C_HLADR, was analyzed with bidirectional fitting relative to DMSO as the negative control and baseline of activity. Using a type of binding reporter, gain or loss-of-signal activity can be used to understand changes in the signaling as they relate to the gene HLA-DRA. Furthermore, this assay endpoint can be referred to as a primary readout, because this assay has produced multiple assay endpoints where this one serves a signaling function. To generalize the intended target to other relatable targets, this assay endpoint is annotated to the cell adhesion molecules intended target family, where the subfamily is MHC Class II.
The levels of cell surface (or secreted, indicated by the prefix "s") biomarker endpoints were measured by ELISA. Overt cytotoxicity to cells in confluent adherent cultures (all systems other than the BT system) was assessed by measuring total protein levels using sulforhodamine B (SRB) staining in parallel cultures at the time of biomarker measurements, indicated as SRB endpoints. For proliferation assays for adherent cell types, individual cell types are cultured at sub-confluence and relative cell numbers quantified by SRB staining at time points optimized for each system (48 h: 3C and CASM3C systems; 72 h: BT and HDF3CGF systems; 96 h: SAg system). SRB was performed by staining cells with 0.1% SRB after fixation with 10% TCA and reading wells at 560 nm.Viability and proliferation of PBMC (T cells) was quantified by Alamar Blue reduction for the SAg and BT systems. For PBMC viability (referred to as PBMC Cytotoxicity within the assay endpoint names), cells were plated (75,000/well in a 96-well plate) and then chemical samples added for 1 h before addition of activators, SEB and TSST-1 (20 ng/mL final concentration each). Cells were incubated for 90 h. Then, Alamar Blue (20 uL/well) (Invitrogen, Cat DAL1100) was added for 6 h, and the plates were read with a fluorescence microplate reader at 546/580 nm (excitation/emission). For PBMC proliferation, cells were plated and activated as above but incubated for only 16 h prior to addition of Alamar Blue. Plates were read after 6 h.
Consider `CCC(=O)Nc1ccc(Cl)c(Cl)c1`, for which the result was inactive.

For `COc1cc(OC)nc(Sc2cccc(Cl)c2C(=O)O)n1`, the outcome was inactive.

In the case of `CC(C)[C@H](C(=O)O[C@H](C#N)c1cccc(Oc2ccccc2)c1)c1ccc(Cl)cc1`, the result was inactive.

`CCOP(=S)(Oc1cnc(C(C)(C)C)nc1)OC(C)C` (stereo not given): the result was inactive.

Consider `CSC1=N[C@@](C)(c2ccccc2)C(=O)N1Nc1ccccc1`, for which the outcome was inactive.

As to `CCNc1nc(Cl)nc(NC(C)(C)C#N)n1`, the result was inactive.

`C[N+]1(C)CCCCC1`: the outcome was inactive.

Consider `CNC(=O)ON=C(C)SC`, for which the result was inactive.

Broadly, the AC50 is the concentration at which the activity in the assay is half-maximal. On to `CCCSP(=O)(OCC)Oc1ccc(Br)cc1Cl` (stereo not given), for which the AC50 is 32.1 µM (active).

With `CCOC(=O)COc1cc(-c2nn(C)c(OC(F)F)c2Cl)c(F)cc1Cl`, the result was inactive.

In the case of `C[Si](Cn1cncn1)(c1ccc(F)cc1)c1ccc(F)cc1`, the result was inactive.

Regarding `C#CCC1=C(C)C(OC(=O)C2C(C=C(C)C)C2(C)C)CC1=O` (stereo not given), the outcome was inactive.

Turning to `CCOP(=O)(SC(C)CC)N1CCSC1=O` (stereo not given), the outcome was inactive.

In the case of `Cc1ccn2nc(S(=O)(=O)Nc3c(F)cccc3F)nc2n1`, the outcome was inactive.

Turning to `CCOP(=S)(OCC)Oc1cc(C)nc(C(C)C)n1`, the outcome was inactive.

For `CON=C(C(=O)OC)c1ccccc1CON=C(C)c1cccc(C(F)(F)F)c1`, the outcome was inactive.

In the case of `CCCCOC(=O)c1ccccc1C(=O)O`, the result was inactive.

For `CCC(CC)Nc1c([N+](=O)[O-])cc(C)c(C)c1[N+](=O)[O-]`, the result was inactive.

`COP(=O)(OC)C(O)C(Cl)(Cl)Cl` (stereo not given): the result was inactive.

Turning to `O=[N+]([O-])c1cc(C(F)(F)F)c(Cl)c([N+](=O)[O-])c1Nc1ncc(C(F)(F)F)cc1Cl`, the AC50 was 1.52 µM (active) and 3.78 µM (active).

As to `CCOP(=S)(OCC)OC(Cl)C(Cl)(Cl)Cl` (stereo not given), the outcome was inactive.

Consider `CCCOCC(=Nc1ccc(Cl)cc1C(F)(F)F)n1ccnc1`, for which the AC50 is 25.7 µM (active).

As to `COc1cccc(C(=O)NN(C(=O)c2cc(C)cc(C)c2)C(C)(C)C)c1C`, the outcome was inactive.

Turning to `CC1(C(=O)Nc2ccc(O)c(Cl)c2Cl)CCCCC1`, the result was inactive.

As for `CCOP(=S)(OCC)Oc1ccc([N+](=O)[O-])cc1`, the outcome was inactive.

Take `CCc1cnc(C2=NC(C)(C(C)C)C(=O)N2)c(C(=O)O)c1` (stereo not given): the outcome was inactive.

Regarding `CCCCN(CC)c1c([N+](=O)[O-])cc(C(F)(F)F)cc1[N+](=O)[O-]`, the outcome was inactive.

With `CC(C1CC1)C(O)(Cn1cncn1)c1ccc(Cl)cc1` (stereo not given), the result was inactive.

As for `CCCSP(=O)(OCC)SCCC`, the outcome was inactive.

For `COP(=O)(NC(C)=O)SC` (stereo not given), the result was inactive.

As to `CCOC(=O)CC(SP(=O)(OC)OC)C(=O)OCC` (stereo not given), the outcome was inactive.

As for `CNC(=O)Oc1cccc2c1OC(C)(C)O2`, the result was inactive.

As for `C#CC(C)(C)NC(=O)c1cc(Cl)cc(Cl)c1`, the AC50 is 4.39 µM (active).

For the compound `CN(C)C(=O)Nc1cccc(C(F)(F)F)c1`, the outcome was inactive.

Take `CCCCSP(=O)(SCCCC)SCCCC`: the AC50 was 20 µM (active).

On to `CC(Oc1cccc(Cl)c1)C(=O)O` (stereo not given), for which the outcome was inactive.

As for `CSc1nnc(C(C)(C)C)c(=O)n1N`, the result was inactive.

As to `CC[C@H](C)[C@H]1O[C@]2(C=C[C@@H]1C)C[C@@H]1C[C@@H](C/C=C(\C)[C@@H](O[C@H]3C[C@H](OC)[C@@H](O[C@H]4C[C@H](OC)[C@@H](NC)[C@H](C)O4)[C@H](C)O3)[C@@H](C)/C=C/C=C3\CO[C@@H]4[C@H](O)C(C)=C[C@@H](C(=O)O1)[C@]34O)O2`, the AC50 was 3.98 µM (active).

Turning to `Nc1nc(N)nc(NC2CC2)n1`, the outcome was inactive.

For `CCOP(=O)(OCC)Oc1cc(C)nc(C(C)C)n1`, the result was inactive.
